Source: ChEMBL document CHEMBL3988442, “University of Dundee, Small-Polar-MMV Screening Library” (2021)
For some of these results: Entries with a potency or affinity are not part of this list.

Assays:
Parameters in all cases: scale not given: direction of the effect not stated beside the values
[1] = molecular target: Protein translocase subunit SecA (Escherichia coli (strain K12)) (UniProt P10408); test: Assay to Identify E. coli SecA ATPase Inhibitors; assay type: functional; conditions: 30 µM
[2] = molecular target: T1, Ubiquitin-activating enzyme e1, putative (Leishmania donovani (strain BPK282A1)) (UniProt E9BSI1); test: Leishmania donovani Ubiquitin Activating Enzyme (LdE1); assay type: functional; conditions: 30 µM
T1 sequence (whole entry): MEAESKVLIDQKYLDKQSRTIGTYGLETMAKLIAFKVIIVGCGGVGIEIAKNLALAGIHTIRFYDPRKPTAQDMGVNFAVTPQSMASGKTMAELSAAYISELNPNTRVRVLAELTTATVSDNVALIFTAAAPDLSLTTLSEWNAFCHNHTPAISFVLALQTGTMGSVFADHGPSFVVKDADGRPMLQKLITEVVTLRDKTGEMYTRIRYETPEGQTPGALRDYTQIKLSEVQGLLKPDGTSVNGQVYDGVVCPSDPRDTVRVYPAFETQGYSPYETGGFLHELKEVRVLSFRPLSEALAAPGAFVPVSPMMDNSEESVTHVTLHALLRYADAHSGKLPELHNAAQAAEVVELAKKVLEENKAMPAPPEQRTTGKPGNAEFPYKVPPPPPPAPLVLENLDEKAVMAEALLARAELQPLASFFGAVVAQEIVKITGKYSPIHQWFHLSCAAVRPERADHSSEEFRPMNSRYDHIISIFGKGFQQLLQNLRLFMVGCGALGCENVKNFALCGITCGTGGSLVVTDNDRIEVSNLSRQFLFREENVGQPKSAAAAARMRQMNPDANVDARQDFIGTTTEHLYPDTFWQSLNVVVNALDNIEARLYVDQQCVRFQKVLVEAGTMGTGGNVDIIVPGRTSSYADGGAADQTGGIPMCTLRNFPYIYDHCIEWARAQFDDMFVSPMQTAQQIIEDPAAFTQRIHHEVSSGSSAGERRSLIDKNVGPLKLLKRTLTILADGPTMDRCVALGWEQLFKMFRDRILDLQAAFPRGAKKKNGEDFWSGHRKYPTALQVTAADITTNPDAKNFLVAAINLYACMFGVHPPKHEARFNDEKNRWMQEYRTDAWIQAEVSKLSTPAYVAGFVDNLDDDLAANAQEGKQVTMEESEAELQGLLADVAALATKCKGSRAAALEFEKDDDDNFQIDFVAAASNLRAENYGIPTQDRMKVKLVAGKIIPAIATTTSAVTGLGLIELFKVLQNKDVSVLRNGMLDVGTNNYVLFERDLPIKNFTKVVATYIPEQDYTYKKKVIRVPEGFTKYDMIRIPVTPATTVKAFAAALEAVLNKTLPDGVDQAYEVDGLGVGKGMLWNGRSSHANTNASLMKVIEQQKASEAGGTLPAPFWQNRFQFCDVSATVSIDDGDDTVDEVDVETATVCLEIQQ

[3] = molecular target: AMP-activated protein kinase, AMPK (Homo sapiens) (UniProt P54646+O43741+P54619+Q9UGJ0+Q9Y478+Q13131+Q9UGI9); test: AMP-dependent Kinase enzyme assay. An in vitro enzyme assay that detects ADP turnover that is directly proportional to AMPK activity. This uses naive AMPK that is activated during the assay with MK-8722; assay type: functional; conditions: 30 µM
[4] = molecular target: Sialic acid-binding Ig-like lectin 9 (Homo sapiens) (UniProt Q9Y336); test: Hs-Siglec9 ALPHAscreen SOP 20170721; conditions: 10 µM
Trypanosoma cruzi = test: Trypanosoma cruzi phosphomannomutase and mannose-1-phosphate guanylyltransferase assay; assay type: functional; conditions: 10 µM
[5] = molecular target: T2, Arginase-2, mitochondrial (Homo sapiens) (UniProt P78540); test: in vitro enzyme assay to detect the production of urea directly proportional to the activity of Arginase II; assay type: functional; conditions: 33.3 µM; further: in the data most compounds retested in dose-response had high values
T2 sequence (whole entry): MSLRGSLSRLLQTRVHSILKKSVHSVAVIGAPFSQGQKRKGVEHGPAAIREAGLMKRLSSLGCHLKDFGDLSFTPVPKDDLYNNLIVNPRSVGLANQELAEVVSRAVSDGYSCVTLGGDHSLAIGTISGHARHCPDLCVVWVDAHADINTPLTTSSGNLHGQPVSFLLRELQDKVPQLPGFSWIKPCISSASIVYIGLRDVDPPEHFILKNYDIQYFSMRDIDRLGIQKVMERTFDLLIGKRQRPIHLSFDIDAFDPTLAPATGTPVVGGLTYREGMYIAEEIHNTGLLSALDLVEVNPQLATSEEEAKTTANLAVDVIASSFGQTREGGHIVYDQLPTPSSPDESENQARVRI

[6] = molecular target: T3, Proteasome subunit beta (Trypanosoma cruzi) (UniProt O96673); test: Trypanosoma cruzi proteasome chymotrypsin-like activity (TcProtChymo) assay.; further: in the data most compounds retested in dose-response had high values; assay type: functional; conditions: 9.37 µM
T3 sequence (whole entry): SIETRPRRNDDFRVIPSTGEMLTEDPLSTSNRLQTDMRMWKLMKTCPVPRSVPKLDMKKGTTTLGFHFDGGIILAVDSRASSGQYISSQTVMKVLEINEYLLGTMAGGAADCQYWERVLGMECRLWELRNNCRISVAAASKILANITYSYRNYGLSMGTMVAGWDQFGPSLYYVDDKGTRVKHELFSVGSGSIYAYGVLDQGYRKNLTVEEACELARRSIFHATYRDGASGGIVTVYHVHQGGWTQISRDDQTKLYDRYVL

Homo sapiens = species: Homo sapiens; test: To identify inhibition of the IFN signalling (Jak-Stat) pathway via expression of an eGFP reporter gene under the control of an IFN-stimulated response element (ISRE) containing MxA promoter.; assay type: functional; conditions: 30 µM
[7] = molecular target: T4, Tyrosyl-tRNA synthetase, putative (Trypanosoma cruzi (strain CL Brener)) (UniProt Q4DSP6); test: Trypanosoma cruzi tyrosyl tRNA synthetase (TcYRS) _High Tyrosine SOP; assay type: functional; conditions: 30 µM; further: in the data most compounds retested in dose-response had high values
T4 sequence (whole entry): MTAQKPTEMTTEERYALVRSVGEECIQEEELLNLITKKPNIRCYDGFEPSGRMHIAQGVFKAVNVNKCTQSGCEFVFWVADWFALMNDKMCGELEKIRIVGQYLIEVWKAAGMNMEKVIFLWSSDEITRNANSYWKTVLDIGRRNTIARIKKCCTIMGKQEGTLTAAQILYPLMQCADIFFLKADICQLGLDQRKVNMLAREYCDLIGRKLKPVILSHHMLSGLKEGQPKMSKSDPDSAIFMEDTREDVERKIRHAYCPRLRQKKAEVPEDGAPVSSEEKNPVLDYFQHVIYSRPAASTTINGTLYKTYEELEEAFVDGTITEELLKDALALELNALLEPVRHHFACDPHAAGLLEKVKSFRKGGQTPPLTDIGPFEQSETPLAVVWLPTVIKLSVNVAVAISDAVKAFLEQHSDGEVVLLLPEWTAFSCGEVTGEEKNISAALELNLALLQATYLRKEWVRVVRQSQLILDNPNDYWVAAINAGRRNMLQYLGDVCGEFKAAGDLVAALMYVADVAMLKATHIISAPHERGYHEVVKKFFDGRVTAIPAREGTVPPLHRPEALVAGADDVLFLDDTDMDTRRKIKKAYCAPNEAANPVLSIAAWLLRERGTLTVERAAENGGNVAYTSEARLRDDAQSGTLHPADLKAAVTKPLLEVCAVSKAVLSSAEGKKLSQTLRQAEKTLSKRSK

[8] = molecular target: T4, Tyrosyl-tRNA synthetase, putative (Trypanosoma cruzi (strain CL Brener)); test: Trypanosoma cruzi tyrosyl tRNA synthetase (TcYRS) SOP; assay type: functional; conditions: 30 µM
[9] = molecular target: Chromo domain-containing protein 1 (Saccharomyces cerevisiae (strain ATCC 204508 / S288c) (Baker's yeast)) (UniProt P32657); test: ScCHD-1 Enzyme Inhibition Assay; assay type: functional; conditions: 30 µM; further: in the data most compounds retested in dose-response had high values
Chromo domain-containing protein 1 (Saccharomyces cerevisiae (strain ATCC 204508 / S288c) (Baker's yeast)), sequence (P32657 whole entry, the tested form may be a part): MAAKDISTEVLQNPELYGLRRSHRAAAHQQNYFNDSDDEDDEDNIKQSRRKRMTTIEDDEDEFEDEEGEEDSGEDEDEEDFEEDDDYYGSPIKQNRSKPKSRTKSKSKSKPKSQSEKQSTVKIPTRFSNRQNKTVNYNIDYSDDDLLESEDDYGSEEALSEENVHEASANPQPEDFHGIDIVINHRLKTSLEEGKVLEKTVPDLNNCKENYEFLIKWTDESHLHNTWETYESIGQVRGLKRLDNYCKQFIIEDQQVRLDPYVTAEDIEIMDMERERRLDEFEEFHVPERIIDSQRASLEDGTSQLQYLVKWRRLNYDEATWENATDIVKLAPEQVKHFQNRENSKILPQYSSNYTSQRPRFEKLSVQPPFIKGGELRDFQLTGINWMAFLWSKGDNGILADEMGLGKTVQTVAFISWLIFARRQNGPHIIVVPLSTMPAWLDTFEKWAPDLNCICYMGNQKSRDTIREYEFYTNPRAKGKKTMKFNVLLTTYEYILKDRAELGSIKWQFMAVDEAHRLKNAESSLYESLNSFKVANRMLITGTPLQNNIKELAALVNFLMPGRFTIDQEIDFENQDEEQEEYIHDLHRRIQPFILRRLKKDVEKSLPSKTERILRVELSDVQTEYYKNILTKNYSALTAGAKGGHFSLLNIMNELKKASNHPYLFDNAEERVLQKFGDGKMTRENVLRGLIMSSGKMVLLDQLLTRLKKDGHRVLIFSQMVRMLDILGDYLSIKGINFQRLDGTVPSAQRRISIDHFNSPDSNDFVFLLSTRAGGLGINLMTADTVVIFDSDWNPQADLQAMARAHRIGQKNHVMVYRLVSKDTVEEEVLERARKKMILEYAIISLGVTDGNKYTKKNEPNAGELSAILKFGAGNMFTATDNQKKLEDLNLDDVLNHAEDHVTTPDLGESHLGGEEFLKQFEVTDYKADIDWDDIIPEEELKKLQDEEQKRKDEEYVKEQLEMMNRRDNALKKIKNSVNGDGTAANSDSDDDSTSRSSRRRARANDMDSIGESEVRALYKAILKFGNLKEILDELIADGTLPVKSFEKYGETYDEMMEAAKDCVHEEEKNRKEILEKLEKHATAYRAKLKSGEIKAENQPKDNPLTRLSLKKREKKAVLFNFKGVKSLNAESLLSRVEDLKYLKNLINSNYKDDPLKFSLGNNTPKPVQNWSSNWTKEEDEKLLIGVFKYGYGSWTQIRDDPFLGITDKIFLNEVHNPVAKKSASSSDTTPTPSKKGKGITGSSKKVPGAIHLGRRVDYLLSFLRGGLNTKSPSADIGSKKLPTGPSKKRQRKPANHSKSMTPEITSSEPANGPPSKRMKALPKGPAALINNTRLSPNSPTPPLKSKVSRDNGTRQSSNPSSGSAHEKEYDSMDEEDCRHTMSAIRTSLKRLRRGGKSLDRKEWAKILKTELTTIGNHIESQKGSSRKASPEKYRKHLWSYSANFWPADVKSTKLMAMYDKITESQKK

Protein translocase subunit SecA (Escherichia coli (strain K12)), sequence (P10408 whole entry): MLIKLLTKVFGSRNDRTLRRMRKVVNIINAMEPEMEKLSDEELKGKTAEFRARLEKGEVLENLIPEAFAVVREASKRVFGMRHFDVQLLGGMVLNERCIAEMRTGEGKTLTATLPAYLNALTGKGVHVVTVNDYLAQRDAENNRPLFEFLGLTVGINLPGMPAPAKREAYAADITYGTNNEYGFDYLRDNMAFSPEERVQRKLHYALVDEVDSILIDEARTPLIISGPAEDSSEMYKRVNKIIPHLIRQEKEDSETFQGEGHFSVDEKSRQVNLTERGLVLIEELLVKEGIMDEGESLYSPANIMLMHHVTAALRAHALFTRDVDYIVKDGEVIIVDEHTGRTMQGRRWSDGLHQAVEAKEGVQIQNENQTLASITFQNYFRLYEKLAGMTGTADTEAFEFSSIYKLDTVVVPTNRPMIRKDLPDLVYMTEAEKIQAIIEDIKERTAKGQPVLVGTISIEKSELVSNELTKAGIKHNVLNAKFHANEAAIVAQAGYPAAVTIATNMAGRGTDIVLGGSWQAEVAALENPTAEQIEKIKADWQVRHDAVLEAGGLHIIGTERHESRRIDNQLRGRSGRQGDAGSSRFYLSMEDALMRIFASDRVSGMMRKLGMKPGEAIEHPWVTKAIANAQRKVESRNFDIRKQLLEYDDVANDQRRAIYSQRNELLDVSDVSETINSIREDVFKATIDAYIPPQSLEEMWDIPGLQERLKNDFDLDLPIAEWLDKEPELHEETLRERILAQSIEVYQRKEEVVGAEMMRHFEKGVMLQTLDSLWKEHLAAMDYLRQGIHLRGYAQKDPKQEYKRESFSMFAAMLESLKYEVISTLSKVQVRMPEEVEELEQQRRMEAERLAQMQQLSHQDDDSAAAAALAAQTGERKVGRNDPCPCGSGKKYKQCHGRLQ
Sialic acid-binding Ig-like lectin 9 (Homo sapiens), sequence (Q9Y336 whole entry): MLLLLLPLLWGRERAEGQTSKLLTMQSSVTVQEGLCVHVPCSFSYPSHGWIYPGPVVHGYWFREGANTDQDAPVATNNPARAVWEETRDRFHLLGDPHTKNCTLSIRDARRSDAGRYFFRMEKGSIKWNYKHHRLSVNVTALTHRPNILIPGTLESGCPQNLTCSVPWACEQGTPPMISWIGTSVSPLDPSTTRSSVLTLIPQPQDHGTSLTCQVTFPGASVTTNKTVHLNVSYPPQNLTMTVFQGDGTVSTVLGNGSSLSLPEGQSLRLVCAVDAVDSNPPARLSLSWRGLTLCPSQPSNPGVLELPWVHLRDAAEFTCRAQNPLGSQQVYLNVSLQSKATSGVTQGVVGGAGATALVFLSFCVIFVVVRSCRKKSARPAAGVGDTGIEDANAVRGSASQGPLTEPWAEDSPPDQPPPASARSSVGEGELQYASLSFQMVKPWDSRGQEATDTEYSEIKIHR

SMILES	Percent Effect [1] [%]	Percent Effect [2] [%]	Percent Effect [3] [%]	Percent Effect [4] [%]	Percent Effect (Trypanosoma cruzi) [%]	Percent Effect [5] [%]	Percent Effect [6] [%]	Percent Effect (Homo sapiens) [%]	Percent Effect [7] [%]	Percent Effect [8] [%]	Percent Effect [9] [%]
CC(Cn1cncn1)NCc1nncn1C1CCCCC1 (stereo not drawn)	-0.337	6.94	-10.2	13.3	0.0972	12.4	14.4	-15.2	8.42	15.4	-5.04
COc1ccc(Cc2nnc(SC)o2)cc1OC	-4.8	0	-3.66	1.57	6.72	-1.56	8.72	-12.7	3.83	11.1	-3.69
CCCNC(=O)CNc1cc(C#N)ccc1OCC	-6.04	22.8	-6.15	3.16	4.82	-6.46	11.7	11.7	4.43	21.5	-7.89
COc1ccc(NC(=O)NCC(O)c2ccc(F)cc2F)c(OC)c1 (stereo not drawn)	0.46	3.8	1.85	-3.56	-4.41	10.5	13.2	12.5	3.12	10.1	-20.4
CCc1cnc(CN2CCCC2c2noc(C3CC3)n2)o1 (stereo not drawn)	-2.28	10.8	-15.2	-4.49	5.94	-18.4	23.6	25.5	9.36	18.5	-9.7
CCCc1n[nH]c(C2CN(CCCS(C)(=O)=O)CCO2)n1 (stereo not drawn)	-5.31	11.4	0.105	-1.3	1.13	2.37	14.1	1.09	5.21	10.1	-22.8
CC(C)[C@H](NC(=O)NC1CCS(=O)(=O)C1)C(=O)NCc1cccnc1 (stereo partly drawn)	1.49	-1.33	5.47	2.33	-4.52	-5.46	7.95	-6.4	0	5.13	1.13
CCc1cc(NCCNc2cccnc2)n2nccc2n1	-3.38	2.7	3.96	4.15	-3.09	1.91	10	13.2	4.76	7.32	-3.82
